62 compounds from PubChem BioAssay AID492967 (ICCB-Longwood Screening Facility, Harvard Medical School, 2010) can be followed below.

Several values for one entry are separate records, joined by “and”; a condition that tells them apart may be missing. Equal entries are not always repeated. About 320 (0.23%) of roughly 140,000 compounds were called active. Shown is part of a subset that was picked to be rich in actives. Unmarked numbers belong to inactive results. No stated cut-off is given here; in the data, active means z-score mostly below about -2.9 (no sharp cut-off); inactive means mostly above about -1.9.

This experiment has as its system CapD gamma-glutamyltranspeptidase (Bacillus anthracis Ames Ancestor). In words: inhibition of CapD gamma-glutamyltranspeptidase – biochemical, fluorescence intensity, primary screen (AID 492967). The conditions noted are these: purified CapD enzyme, fluorescence intensity read-out; active compounds read low.
With `O=C(c1ccc(Cn2c(=S)[nH]c3ccc(Br)cc3c2=O)cc1)N1CCN(C(=O)c2ccco2)CC1`, the z-score is 0.025.

For `CCOc1ncccc1C(=O)Nc1cccc(C(F)(F)F)c1`, the z-score is -0.145.

Consider `CSc1ccc(-c2ncnn2-c2ccc(Cl)cc2)cc1`, for which the z-score is -0.715.

As for `O=C(Oc1ccc(C=Nc2cccc(Br)c2)cc1)c1ccccn1`, the z-score is -0.36.

Consider `CC(=O)Nc1ccc2c(c1)OCCOCCOCCO2`, for which the z-score was -0.015.

For `CCOC(=O)c1cc2cccnc2nc1C`, the z-score is -0.34.

Turning to `CCOc1cc(/C=C2\SC(=S)N(c3c(C)n(C)n(-c4ccccc4)c3=O)C2=O)ccc1O`, the z-score was -1.1.

In the case of `CC(C)(C)c1ccc(OCCCn2c(=O)sc3ccccc32)cc1`, the z-score is 0.35.

`Oc1c(Br)cc(Br)cc1C=Nc1ccc(Oc2ccc(Cl)cc2)cc1`: the z-score is -1.07.

In the case of `O=C(COC(=O)Cc1ccsc1)Nc1ccccc1C(F)(F)F`, the z-score was -1.17.

For `CN(C(=O)Cn1nc(Cc2ccncc2)c2ccccc2c1=O)c1ccccc1`, the z-score was 5.11.

For the compound `CN1C(=O)C(=Cc2cn(CC(=O)NCc3ccco3)c3ccccc23)C(=O)N(C)C1=O`, the z-score is -0.57.

Regarding `CCCNC(=O)Nc1ccc2snnc2c1`, the z-score was 26.7.

For the compound `O=C(/C=C/c1cn(-c2ccccc2)nc1-c1ccc(F)cc1)NCc1cccnc1`, the z-score was 2.33.

As to `CCOC(=O)c1ccc(NC(=O)N2CCC(CN3CCCCCC3)CC2)cc1`, the z-score is -1.43.

Consider `CC1(C)OCC([C@H]2O[C@@H]3OC(C)(C)OC3C2OC(=O)Nc2ccc(Cc3ccc(NC(=O)OC4C5OC(C)(C)O[C@H]5O[C@@H]4C4COC(C)(C)O4)cc3)cc2)O1` (some centres not stated), for which the z-score is -0.275.

Turning to `N#Cc1c(-c2ccccc2)cc(-c2ccccc2)c(C#N)c1N`, the z-score was 21.

Turning to `N#CC(=C1C(=O)c2ccccc2C1=O)c1nc2ccccc2[nH]1`, the z-score was -4.36 (active).

For the compound `Cc1ccc2cc(C)c(C)cc2c1`, the z-score was -0.345.

`O=C(c1ccco1)N1CCN(Cc2cccc(C(F)(F)F)c2)CC1`: the z-score was 0.64.

Turning to `COc1cc(/C=C2/N=C(c3ccc(Cl)c([N+](=O)[O-])c3)OC2=O)cc(OC)c1OC`, the z-score was 0.85.

In the case of `NC(=S)c1ccc(-c2csnn2)cc1`, the z-score is -0.465.

For the compound `O=[N+]([O-])c1cccc(C2(O)CN(c3ccc(Cl)cc3)C3=[N+]2CCCS3)c1` (configuration not stated), the z-score is 0.185.

For the compound `O=C(O)c1cc2c(s1)CS(=O)(=O)C2`, the z-score is -3.92 (active).

`CCOC(=O)C1C(=O)CN(c2ccccc2)C1=O` (configuration not stated): the z-score is 2.06.

For the compound `Cc1ccccc1Cn1c(CCNC(=O)C(C)(C)C)nc2ccccc21`, the z-score is -0.49.

For `O=C(OCCN1C(=O)c2ccccc2C1=O)c1ccc(Cl)cc1`, the z-score is 0.395.

`O=c1c(-c2cc3ccccc3o2)[n+]([O-])c2ccccc2n1O`: the z-score was 2.82.

`CC(C)Oc1ccccc1C(N)=O`: the z-score is -0.285.

As to `COc1ccc(S(=O)c2ccccc2C(=O)O)cc1` (configuration not stated), the z-score is 0.375.

On to `COc1ccc(C(=O)N2CCN(C(=O)OCc3ccc(SC(F)(F)F)cc3)CC2)cc1F`, for which the z-score was 0.325.

Take `COc1ccccc1N1CCN(c2ncnc3sc(C(=O)Nc4ccc5c(c4)OCCO5)c(C)c23)CC1`: the z-score is -0.055.

With `COc1cc(NC(=O)c2cc(N(C)C)nc(N(C)C)n2)cc(OC)c1`, the z-score is 4.64.

In the case of `O=c1[nH][nH]c(=O)c2c(N=Cc3c[nH]c4ccccc34)cccc12`, the z-score is 57.4.

As to `COc1ccc(/C=C/C(=O)N2CCN(C(c3ccccc3)c3ccccc3)CC2)cc1OC`, the z-score was 4.64.

In the case of `CC(NC(=O)Cn1nc(-c2ccc(Cl)cc2)c2ccccc2c1=O)c1ccccc1` (configuration not stated), the z-score was -0.405.

Regarding `CCOc1ccc(C(=O)/C(C)=N/O)cc1`, the z-score is -1.18.

`Cc1cc2c(cc1C)CSC(c1cc(Cl)cc(Cl)c1O)SC2`: the z-score is -0.005 and -0.385.

As to `CCNC(=O)C(=O)Nc1cccc(C(F)(F)F)c1`, the z-score is 0.01.

For the compound `CCC(C)NC(=O)c1onc(C)c1Cl` (configuration not stated), the z-score was -0.44.

For the compound `Cc1cccc(N2CCN(C(=O)c3cccc(N4C(=O)C5C6C=CC(C6)C5C4=O)c3)CC2)c1C` (configuration not stated), the z-score was -0.42.

On to `CC(Oc1ccc(OC(C)C(=O)/C=C/N(C)C)cc1)C(=O)/C=C/N(C)C` (configuration not stated), for which the z-score was -1.18.

With `CC12CCC(C(=O)Nc3ncc(Cl)cc3Cl)(CC1=O)C2(C)C` (configuration not stated), the z-score was -1.89 (active).

Consider `Cc1ccc(-c2n[nH]c3c2C(c2ccccc2F)N(c2ccc(F)cc2)C3=O)cc1` (configuration not stated), for which the z-score is -0.525.

For `COc1ccc(C2Nc3ccccc3C(=O)N2c2ccccc2)cc1CSc1nc2ccccc2s1` (configuration not stated), the z-score is 34.5.

`COc1ccc(CSc2nc(N)nc(-c3cccs3)c2C#N)cc1`: the z-score is 3.26.

For `Clc1ccc(C2N=C(c3cnccn3)NN2)cc1` (configuration not stated), the z-score was -0.935.

As for `C=CCn1c(=S)sc2c(SCC(=O)N3CCc4ccccc43)ncnc21`, the z-score was 1.31.

Regarding `CC1CCN(c2nc3nonc3nc2Nc2cccc(Br)c2)CC1`, the z-score is 0.265.

For the compound `CC1CCc2c(sc(NC(=O)c3sc4ccccc4c3Cl)c2C(=O)OC(C)C)C1` (configuration not stated), the z-score was -0.045.

On to `CC(C)(C)C(=O)N(Cc1cccnc1)Cc1ccc(Cl)cc1Cl`, for which the z-score is -0.865.

With `CC(=O)Nc1ccccc1C(=O)OCC(=O)Nc1nc2ccccc2s1`, the z-score is -0.695.

As for `O=C1/C(=C/c2ccc(Br)cc2)C=C(c2ccccc2)N1c1ccccc1Br`, the z-score was -0.72.

Consider `Cc1ccc(NC(=O)c2ccccc2N)cc1C`, for which the z-score is 29.

Consider `N#CCC1NCCc2ccccc21` (configuration not stated), for which the z-score was -2.33.

For the compound `COc1cc(C(=O)Nc2c3c(nn2-c2cccc(C)c2C)CS(=O)(=O)C3)cc(OC)c1OC`, the z-score was 0.345.

As to `O=C1NC(=S)N/C1=C\c1c(F)cccc1Cl`, the z-score is -4.06 (active).

On to `CCN1C(=O)/C(=C2/Sc3ccccc3N2CCCS(=O)(=O)O)SC1=S`, for which the z-score was -3.94 (active).

With `Cc1cccc(NC(=O)N(C)C)c1`, the z-score was 0.275.

As to `O=C(O)Cn1cc(/C=C2\C(=O)NN(c3ccccc3)C2=O)c2ccccc21`, the z-score was -6.26 (active).

In the case of `C=CCNC(=S)Nc1ccn(Cc2ccccc2C)n1`, the z-score is -0.535.

With `COc1ccc(C(=O)NNC(=O)C2CCN(c3ccc(C(F)(F)F)cn3)CC2)cc1`, the z-score was 3.11.
